The record followed here is PubChem BioAssay AID1345085 (National Center for Advancing Translational Sciences (NCATS), 2018).

The subject of the experiment is CASKI. Kind of experiment: Confirmatory qHTS for gynecologic anti-cancer compounds from libraries of approved drugs and bioactive compounds. Further: nearly all actives have a fitted effect of over 55% in size. The following applies: gynecologic cancer cell panel viability, ATPlite luminescence, 48 h; series mostly up to 57.6 µM. In short, it runs like this:
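1,000 cells/well; 16 h pre-incubation 37 C, 5% CO2; pin-transferred cpd in DMSO, 11 conc (1:3), 57.5 uM–0.977 nM; 48 h; ATPlite, 15 min RT; luminescence → IC50.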
For orientation: Quantitative high-throughput screening tests each substance at several concentrations.

Records with an inconclusive call do not appear. A number with no mark means an inactive call. Calls of active or inactive are those of the source. The call rests on the fitted dose curve; in most records, active means well fitted cell-killing curve with a large enough effect; inconclusive means small, poorly fitted or top-dose-only effect, or effect the other way; inactive means no such curve, though single readings can be large or run the other way.
On the % scale 0 is the no-effect control and ±100 the full control effect; potency means the concentration at half of the fitted maximal effect.

Take `CN(C[C@@H]1COCCO1)S(=O)(=O)Nc1ccc2ccc3ncc(-c4cnn(C)c4)cc3c(=O)c2c1`: the Potency entry is “inactive”.

With `Cc1cncc2cccc(S(=O)(=O)N3CCCN(C(=O)CN)C[C@@H]3C)c12`, the Potency result was “inactive”.

As to `COc1cc(N2CCC(N)CC2)ccc1Nc1ncc(Cl)c(-c2c[nH]c3ccccc23)n1`, the Potency was 24.3 µM (active).

As for `CN(C)c1ccc(-c2nc3ncc(Cl)c(N4CCN(CC(=O)Nc5nccs5)CC4)c3[nH]2)cc1`, the Potency entry was “inactive”.

In the case of `CCCCN(CCCC)C(=O)CN1C[C@H](c2ccc3c(c2)OCO3)[C@@H](C(=O)O)[C@@H]1c1ccc(OC)cc1`, the Potency entry is “inactive”.

For `COc1c(C)c2c(c(O)c1C/C=C(\C)CCC(=O)O)C(=O)OC2`, the Potency entry is “inactive”.

Regarding `NS(=O)(=O)c1ccc(Nc2nc(OCC3CCCCC3)c3[nH]cnc3n2)cc1`, the Potency entry was “inactive”.

In the case of `CCC1C(=O)N(C)c2cnc(Nc3ccc(C(=O)NC4CCN(C)CC4)cc3OC)nc2N1C1CCCC1` (centres undefined), the Potency was 6.85 µM (active).

As to `CC[C@H](CC#N)OC(=O)N[C@@H](C)c1cccc(NC(=O)Nc2ccc(-c3cnco3)c(OC)c2)c1`, the Potency entry was “inactive”.

Regarding `CC(=O)O[C@H]1C(=O)[C@@]2(C)[C@H]([C@H](OC(=O)c3ccccc3)[C@]3(O)C[C@H](OC(=O)[C@H](O)[C@@H](NC(=O)c4ccccc4)c4ccccc4)C(C)=C1C3(C)C)[C@]1(OC(C)=O)CO[C@@H]1C[C@@H]2O`, the activity change, negative = viability loss is -4.63% [at 10.7 µM].

For `Nc1ccccc1NC(=O)c1ccc(CNc2nccc(-c3cccnc3)n2)cc1`, the Potency is 8.63 µM (active).

For the compound `Cc1ccc(C(=O)Nc2ccc(Oc3cc4cnn(C)c4cc3-c3cn[nH]c3)c(F)c2)c(=O)n1-c1ccc(F)cc1`, the Potency entry was “inactive”.

Take `Cn1c(=O)c(F)c(Nc2ccc(I)cc2F)c2c(=O)n(CC(O)CO)cnc21` (centres undefined): the Potency was 24.3 µM (active).

Regarding `O=C1N(c2ccccc2)c2ccccc2C1(Cc1ccncc1)Cc1ccncc1`, the Potency result is “inactive”.

For `CN1C2CCC1CC(OC(=O)[C@H](CO)c1ccccc1)C2` (some centres undefined), the Potency entry is “inactive”.

As for `Cc1cc(CN2CCN(c3c(Br)cnc4nc(-c5ccc(N6CCN(C)CC6)cc5)[nH]c34)CC2)no1`, the Potency was 27.3 µM (active).

Regarding `CNCc1ccc(-c2[nH]c3cc(F)cc4c3c2CCNC4=O)cc1`, the Potency entry was “inactive”.

As for `COc1cc(Nc2c(C#N)cnc3cc(OCCCN4CCN(C)CC4)c(OC)cc23)c(Cl)cc1Cl`, the Potency is 24.3 µM (active).

For `O=C(CCCCCCNC(=O)c1cnc(N(c2ccccc2)c2ccccc2)nc1)NO`, the Potency is 21.7 µM (active).

For `Cc1nc(Nc2ncc(C(=O)Nc3c(C)cccc3Cl)s2)cc(N2CCN(CCO)CC2)n1`, the Potency is 0.109 µM (active).

Regarding `CCCCc1oc2ccccc2c1C(=O)c1cc(I)c(OCCN(CC)CC)c(I)c1`, the Potency was 79.4 µM (active).

`COc1cc(N2CCC(N3CCN(C)CC3)CC2)ccc1Nc1ncc(Cl)c(Nc2ccccc2S(=O)(=O)C(C)C)n1`: the Potency was 12.2 µM (active).

On to `CC(C)c1nn(-c2c(Cl)cccc2Cl)c2nc(Cc3ccc(OCCO)cc3)[nH]c(=O)c12`, for which the Potency was 0.137 µM (active).

In the case of `COc1cc(Nc2ncc(F)c(Nc3ccc4c(n3)N(COP(=O)(O)O)C(=O)C(C)(C)O4)n2)cc(OC)c1OC`, the Potency is 5.44 µM (active).

For the compound `COCCOc1ccc2c(c1)ncn2-c1ccc2cccc(N3CCC(N)CC3)c2n1`, the Potency is 27.3 µM (active).

Consider `O=c1cc(CN2CCOCC2)occ1OCCCCCSc1ccnc2cc(C(F)(F)F)ccc12`, for which the Potency was 24.3 µM (active).

On to `OC[C@H]1O[C@@H](n2cnc3c(=S)nc[nH]c32)[C@H](O)[C@@H]1O`, for which the Potency was 4.85 µM (active).

For `NC(=O)c1cccc2cn(-c3ccc([C@@H]4CCCNC4)cc3)nc12`, the Potency result is “inactive”.

In the case of `Nc1nc(Cl)nc2c1ncn2C1OC(CO)C(O)C1F` (centres undefined), the Potency is 1.22 µM (active).
